Among the data in PubChem BioAssay (NCATS) are cell viability, % of control (lower = more cytotoxic), viability (% of control) and Potency values, retold here.

Structures are written as SMILES. Results filed as inconclusive are left out. Active and inactive are the calls of the source. Unless noted, the call rests on the fitted dose curve; in most records, active means well fitted inhibition curve with a large enough effect; inconclusive means small, poorly fitted or top-dose-only effect; inactive means no such curve, though single readings can be large or run the other way.

A short description of assay [1]: High-throughput drug toxicity screening in the BPDCN cell line Gen2.2 (AID 1224824; call rule not given here;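 further: cells exposed to compounds for 48 h before reading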). As to conditions: Gen2.2 BPDCN cells; at 45.8 µM (top of the series). The method in brief:
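Seed 500 exponentially growing Gen2.2 cells/well; add compounds by pin tool; incubate 48 h, 37 °C, 5% CO2; add CellTiter-Glo, 15 min RT; read luminescence. % activity vs DMSO (100%) and bortezomib (0%).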

Assay [2] in a line: High-throughput drug toxicity screening in the BPDCN cell line Cal-1 (AID 1224825; call rule not given here). The conditions noted are these: Cal-1 BPDCN cell viability, qHTS; at 45.8 µM (top of the series). The method in brief:
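Viability of the BPDCN line Cal-1 is measured as ATP-based luminescence (CellTiter-Glo) following 48 h incubation with compounds. Percent activity uses DMSO-treated wells as 100% and 9.2 uM bortezomib as 0%.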
Background: Quantitative high-throughput screening tests each substance at several concentrations.

Assay [3] in a line: qHTS assay for measurement of the activity of small molecule inhibitors on Zika virus induced Caspase-3 activity in human astrocytoma cells (AID 1224859). Further: potency means the concentration at half of the fitted maximal effect. In outline: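 Inhibition of Zika-induced caspase-3/7 activity: SNB-19 cells, 1 h compound pretreatment, ZIKV 2 FFU/cell for 6 h at 37 C, Caspase-Glo luminescence read-out.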
Assay [4] is described as follows: qHTS assay for measurement of the activity of small molecule inhibitors on Zika virus induced Caspase-3 activity in human iPSC derived neural progenitor cells (hNPCs) (AID 1224857). Further: % of control where 0% means no effect; nearly all actives have a fitted effect of over 65% in size. The method in brief: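 After overnight (16–20 h) culture at 350 cells/well, hNPCs get compound, then ZIKV 2 FFU/cell one hour later. Six hours on, Caspase-Glo 3/7 is added and luminescence measured.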

On to `CCN(CC)C(=O)c1ccc(C2=CC3(CCNCC3)Oc3cccc(O)c32)cc1`, for which the cell viability, % of control (lower = more cytotoxic) in assay [1] was found to be 122%. Moreover, the viability (% of control) in assay [2] was found to be 79%. In assay [3], the Potency result is “inactive”.
The corresponding values for `C[C@@H]1O[C@@H](O[C@@H]2C=C3CC[C@@H]4[C@@H](CC[C@]5(C)[C@H](c6ccc(=O)oc6)CC[C@@]45O)[C@@]3(C)CC2)[C@H](O)[C@H](O)[C@H]1O` are 16.6%, 3.76% and “inactive”.
In the case of `C[C@@H]1[C@H](O)[C@@H](C)C=CC=CCCC=CC=CC=CC=C[C@H](O[C@H]2O[C@@H](C)[C@H](O)[C@@H](N)[C@@H]2O)CC2O[C@](O)(C[C@@H](O)[C@H](O)CC[C@@H](O)C[C@@H](O)C[C@@H](O)CC(=O)O[C@H]1C)C[C@H](O)[C@H]2C(=O)O`, the cell viability, % of control (lower = more cytotoxic) in assay [1] stood at 152%. Besides, the viability (% of control) in assay [2] is 124%. Moreover, the Potency entry in assay [3] is “inactive”.
In the case of `O=C(O)CNC(=O)c1c(O)c2ccccc2n(Cc2ccccc2)c1=O`, the cell viability, % of control (lower = more cytotoxic) in assay [1] stood at 256%. Further, the Potency entry in assay [4] and in assay [3] was “inactive” throughout.
In the case of `CC(C)N[C@@H]1CCn2c(=O)[nH]c3cccc(c32)[C@@H]1O`, in assay [1], the cell viability, % of control (lower = more cytotoxic) turned out to be 22.6%. In addition, in assay [2], the viability (% of control) worked out at 7.1%. The Potency result in assay [3] is “inactive”.
Regarding `COCC1(CO)C(=O)C2CCN1CC2` (centres undefined), the cell viability, % of control (lower = more cytotoxic) in assay [1] amounted to 4.6%. Further, the viability (% of control) in assay [2] stood at 2.52%. For the same molecule, the Potency entry in assay [4] and in assay [3] was “inactive” in each case.
In the case of `CC[C@@]1(O)C(=O)OCc2c1cc1n(c2=O)Cc2cc3ccccc3nc2-1`, in assay [1], the cell viability, % of control (lower = more cytotoxic) was 4.89%. Moreover, the Potency entry in assay [4] and in assay [3] was “inactive” each time.
Consider `COc1ccc(CC2NCCc3cc(OC)c(OC)cc32)cc1OC` (centres undefined), for which the cell viability, % of control (lower = more cytotoxic) in assay [1] amounted to 150%. The viability (% of control) in assay [2] is 102%. Moreover, the Potency result in assay [3] is “inactive”.
For `O=[N+]([O-])c1ncc[nH]1` the same measures were 102%, 122% and “inactive”.
For `O=c1[nH]c2ccc(Cl)cc2c(N[C@@H]2CN3CCC2CC3)c1-c1nc2ccccc2[nH]1`, the cell viability, % of control (lower = more cytotoxic) in assay [1] amounted to 2.72%. In addition, the Potency entry in assay [4] and in assay [3] was “inactive” each time.
Regarding `O=C(NCC1CCOCC1)c1cnc(Nc2ccc(Cl)cc2Cl)nc1C(F)(F)F`, in assay [1], the cell viability, % of control (lower = more cytotoxic) came to 7.01%. In assay [4], the Potency entry was “inactive”. The Potency in assay [3] was 8.33 µM (active).
Turning to `CN[C@@H]1Cc2cccc3[nH]c(=O)n(c23)C1`, in assay [2], the viability (% of control) amounted to 119%. The Potency result in assay [4] and in assay [3] was “inactive” throughout.
Consider `CC[C@H]1C=CC=CC[C@@H](C)[C@H](O)[C@@](C)(O)C(=O)[C@@H](C)[C@H](O)[C@@H](C)C(=O)[C@@H](C)[C@H](O)[C@@H](C)C=CC(=O)O[C@@H]2[C@@H](C)[C@H](CC1)O[C@]1(CC[C@H](C)[C@H](C[C@@H](C)O)O1)[C@H]2C`, for which the cell viability, % of control (lower = more cytotoxic) in assay [1] amounted to 8.73%. Also, the Potency result in assay [4] and in assay [3] was “inactive” each time.
On to `CCCN1CCO[C@@H]2c3cc(O)ccc3OC[C@@H]21`, for which, in assay [1], the cell viability, % of control (lower = more cytotoxic) was determined as 209%. The Potency result in assay [4] and in assay [3] was “inactive” each time.
On to `CC(C)N(CCNC(=O)CN1CCCC1=O)C(C)C`, for which the viability (% of control) in assay [2] stood at 111%. Besides, the Potency entry in assay [4] and in assay [3] was “inactive” throughout.
`O=c1[nH]c2ccccc2n1C1CCN(Cc2ccc(-c3[nH]c4cc5ncnc5cc4nc3-c3ccccc3)cc2)CC1`: the cell viability, % of control (lower = more cytotoxic) in assay [1] turned out to be 4.84%. Further, the Potency result in assay [4] and in assay [3] was “inactive” in each case.
As to `O=S(=O)(F)Cc1ccccc1`, the viability (% of control) in assay [2] came to 97.3%. The Potency entry in assay [4] and in assay [3] was “inactive” throughout.
As for `CC=C(C)C(=O)O[C@H]1C(C)=C2[C@@H]3OC(=O)[C@@](C)(O)[C@@]3(O)[C@@H](OC(=O)CCC)C[C@](C)(OC(C)=O)[C@@H]2[C@@H]1OC(=O)CCCCCCC`, in assay [1], the cell viability, % of control (lower = more cytotoxic) stood at 12.1%. For the same molecule, in assay [3], the Potency entry was “inactive”.
`C[C@]12CC[C@H](O)CC1=CC[C@H]1[C@H]3CCC(=O)[C@@]3(C)CC[C@@H]12`: the cell viability, % of control (lower = more cytotoxic) in assay [1] amounted to 136%. Also, the viability (% of control) in assay [2] was determined as 104%. Also, the Potency result in assay [3] was “inactive”.
Take `CC=C(C)C(=O)N[C@@H](c1ccccc1)[C@@H](O)C(=O)O[C@H]1C[C@@]2(O)[C@@H](OC(=O)c3ccccc3)[C@@H]3[C@]4(OC(C)=O)CO[C@@H]4C[C@H](O)[C@@]3(C)C(=O)[C@H](OC(C)=O)C(=C1C)C2(C)C`: the cell viability, % of control (lower = more cytotoxic) in assay [1] amounted to 47%. Besides, the Potency result in assay [4] and in assay [3] was “inactive” in each case.
Take `COc1cc([C@@H]2c3cc4c(cc3[C@@H](O)C3COC(=O)C32)OCO4)cc(OC)c1O` (some centres undefined): the cell viability, % of control (lower = more cytotoxic) in assay [1] is 6.47%. The Potency result in assay [4] is “inactive”.
As for `CCCC[N+]1(C)[C@H]2CC(OC(=O)[C@H](CO)c3ccccc3)C[C@H]1[C@H]1O[C@H]12` (some centres undefined), the cell viability, % of control (lower = more cytotoxic) in assay [1] was 119%. Further, in assay [4], the Potency entry was “inactive”.
In the case of `C[C@H]1CCCC=CC2C[C@H](O)C[C@@H]2[C@H](O)C=CC(=O)O1` (some centres undefined), in assay [2], the viability (% of control) worked out at 4%. Also, the Potency entry in assay [4] and in assay [3] was “inactive” in each case.
Take `CN(C)[C@@H]1C(=O)C(C(N)=O)=C(O)[C@@]2(O)C(=O)C3=C(O)c4c(O)cccc4[C@@](C)(O)[C@H]3[C@H](O)[C@@H]12`: the viability (% of control) in assay [2] came out at 100%. For the same molecule, the Potency entry in assay [4] and in assay [3] was “inactive” each time.
Turning to `O=C(Oc1ccc([N+](=O)[O-])cc1)N1CCN(Cc2cccc(Oc3ccccc3)c2)CC1`, the cell viability, % of control (lower = more cytotoxic) in assay [1] is 151%. In assay [2], the viability (% of control) stood at 54.4%. Moreover, the Potency entry in assay [3] was “inactive”.
Turning to `CC1=C(O)C(=O)C=C2C1=CC=C1[C@@]2(C)CC[C@@]2(C)[C@@H]3C[C@](C)(C(=O)O)CC[C@]3(C)CC[C@]12C`, in assay [2], the viability (% of control) was 7.21%. Moreover, the Potency result in assay [4] and in assay [3] was “inactive” each time.
With `CCc1c(C(=O)C(N)=O)c2c(OCC(=O)O)cccc2n1Cc1ccccc1`, in assay [1], the cell viability, % of control (lower = more cytotoxic) amounted to 114%. In addition, the Potency entry in assay [4] and in assay [3] was “inactive” throughout.
